p53ts 32C tox: kills p53ts cells at the permissive temperature; H1299-p53A138V at 32C, ATP luminescence viability, 24 h; Potency, µM (top dose mostly 46.1 µM), for inactives: at the top dose activity change, negative = cytotoxicity, usual class: cytotoxic; actives 0.93% (n = 130,000); AID 924;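 further: 0% = DMSO and -100% = full killing by reference compound; nearly all actives have a fitted effect of over 55% in size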
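Cells: H1299 p53ts (A138V), 600/well, pre-incubated 16–30 h at 37C. Cpd up to 46 uM, 24 h, 32C. Readout: ATPlite luminescence, 20 min RT. Normalization: DMSO vs tamoxifen 100 uM. AC50 by Hill equation.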
Imprint erasure: genomic imprint erasure induction | mouse ES Peg3-LacZ reporter, beta-gal luminescence, 40 h | Potency, µM (top dose mostly 60.7 µM), for inactives: at the top dose activity change, positive = activation, actives largely listed as activators | actives 0.02% (n = 110,000)
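Imprint erasure is scored as LacZ activity from the silenced maternal Peg3 allele in feeder-free female ES cells cultured 40 h with LIF. Luminescence is normalized to in-plate negative controls and fitted to the Hill equation.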
IkB sig inh: suppresses IkB signaling in ABC-DLBCL reporter cells; AID 445; actives 0.04% (n = 110,000); Potency, µM (highest dose often 57.1 µM), without a hit: top-dose IkBa stabilization activation; ABC-DLBCL IkBa-CBG/CBR dual luciferase ratio, 4 h; response scale: scaled: untreated 0%, proteasome inhibitor 100%; active means well fitted curve in the direction sought with a large enough effect in the signal ratio, not every such curve was filed as active; inconclusive means small, poorly fitted or top-dose-only effect, or a change in a side signal; the % refers to the signal ratio;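 further: the direction sought is a rising ratio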
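Luminescence ratio of IκBα-fused green versus native red beetle luciferase in OCI-Ly3 cells, 4 h post-doxycycline with compound; red signal alone, scaled from basal (0%) to zero light (-100%), flagged nonspecific or cytotoxic effects.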
TSHR agonist: agonists of human thyroid stimulating hormone receptor | Potency, µM (highest dose often 57.1 µM), without a hit: at the highest dose activation, hits mostly activators | P16473 | AID 926 | actives 0.48% (n = 73,000) | HEK293-CNG-TSHR cells (CNG channel as cAMP sensor), membrane potential dye, cAMP; active means well fitted activation curve with a large enough effect in the main read-out, with a control signal flat, not every such curve was filed as active; inconclusive means small, poorly fitted or top-dose-only effect, or a change in a side signal; inactive means no such curve, though single readings can be large or run the other way; % of control where 0% means no effect;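 further: the control signal comes from parental cells without the receptor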
Target sequence (P16473 whole entry, looked up): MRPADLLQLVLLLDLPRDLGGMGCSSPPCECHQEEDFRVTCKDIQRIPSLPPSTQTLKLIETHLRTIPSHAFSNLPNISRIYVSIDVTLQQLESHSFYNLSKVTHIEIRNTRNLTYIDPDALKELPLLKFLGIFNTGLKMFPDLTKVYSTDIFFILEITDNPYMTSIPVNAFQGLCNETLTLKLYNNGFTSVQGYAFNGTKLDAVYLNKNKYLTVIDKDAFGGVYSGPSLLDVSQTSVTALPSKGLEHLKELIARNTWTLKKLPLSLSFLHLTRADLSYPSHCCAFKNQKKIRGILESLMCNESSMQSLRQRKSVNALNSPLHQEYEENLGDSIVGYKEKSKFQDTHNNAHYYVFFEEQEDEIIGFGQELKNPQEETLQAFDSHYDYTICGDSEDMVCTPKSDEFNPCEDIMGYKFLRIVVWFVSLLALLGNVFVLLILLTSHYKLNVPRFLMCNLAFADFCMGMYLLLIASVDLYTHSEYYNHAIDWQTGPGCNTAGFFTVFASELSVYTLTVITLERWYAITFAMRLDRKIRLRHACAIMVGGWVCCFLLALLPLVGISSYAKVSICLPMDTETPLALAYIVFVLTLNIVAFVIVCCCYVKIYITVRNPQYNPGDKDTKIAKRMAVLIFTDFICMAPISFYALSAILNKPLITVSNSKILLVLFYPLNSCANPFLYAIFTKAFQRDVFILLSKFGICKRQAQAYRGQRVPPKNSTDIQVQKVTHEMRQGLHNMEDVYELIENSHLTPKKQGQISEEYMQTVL
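HEK 293 cells stably expressing TSHR and a cAMP-gated CNG channel; parental CNG-only cells as counterscreen. Cells preloaded 60 min with membrane potential dye plus 100 uM RO 20-1724, then compound 30 min; fluorescence read at 590 nm.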
HEK293 cAMP cs: parental HEK293 cAMP activation (counter-screen). parental HEK293 CNG cAMP sensor, membrane potential fluorescence. Potency, µM (doses to about 57.1 µM), inactives show at the top dose activation, actives largely listed as activators. actives 2.5% (n = 73,000); further: % of control where 0% means no effect; nearly all actives have a fitted effect of over 55% in size
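Parental HEK 293 cells stably expressing a modified CNG channel (no TSHR) report cAMP rise as membrane depolarization. Membrane potential dye with 100 uM RO 20-1724 was loaded for 60 min at room temperature, then compound added for 30 min; fluorescence read at 590 nm.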
p53ts 39C kill: p53ts cell cytotoxicity, nonpermissive temperature; H1299-p53A138V viability at 39C, ATP luminescence, 24 h; Potency, µM (top dose mostly 46.1 µM), for the others: at the top dose activity change, negative = cell killing, hits mostly cytotoxic; actives 1.5% (n = 130,000); AID 902; further: on the % scale 0 is the no-effect control and ±100 the full control effect; nearly all actives have a fitted effect of over 55% in size
An asterisk follows results filed as active; ? = inconclusive; nt = no result shown; [ ] = remark or other dose. A selection: hits, their analogues and other compounds. The true share with any hit is near 3.1%. Unless noted, the call rests on the fitted dose curve; in most records, active means well fitted curve in the direction sought with a large enough effect; inconclusive means small, poorly fitted or top-dose-only effect, or another doubt; inactive means no such curve, though single readings can be large; an effect the other way counts as inactive or inconclusive. Potency means the concentration at half of the fitted maximal effect.

SMILES	p53ts 32C tox	Imprint erasure	IkB sig inh	TSHR agonist	HEK293 cAMP cs	p53ts 39C kill
COC(=O)c1c(-c2ccc(F)cc2)csc1NC(=O)c1ccco1	-6%	-10%	-2%	?	4µM*	-10%
O=C(CSc1nc(-c2ccccc2)nc2c1CCCC2)c1ccc(Cl)cc1	2%	-11%[10.9 µM]	-1%	nt	nt	19%
Cc1cc(NC(=O)CSc2nnc(-c3ccc4c(c3)OCCO4)o2)no1	5µM*	-81%	-1%	?	?	0.79µM*
CCN1CCN(C(=O)c2cnn3c(C(F)F)cc(-c4ccc(C)cc4)nc23)CC1	1%	-6%	-1%	?	16µM*	-5%
Cc1ccc(C)c(CN2C(=O)c3ccccc3S(=O)(=O)c3ccc(C(=O)Nc4ccccc4C(F)(F)F)cc32)c1	-1%	-14%[10.9 µM]	?	nt	nt	-9%
CS(=O)(=O)Nc1cccc(-c2nc(N3CCOCC3)c3ccccc3n2)c1	4%	-8%	-3%[11.4 µM]	nt	11%	13%
COC(=O)c1ccc(NS(=O)(=O)c2ccc3c(c2)oc(=O)n3C)cc1	3%	-17%	6%	?	1.3µM*	-1%
CCOC(=O)c1ccc(CN(Cc2ccc(F)cc2)S(=O)(=O)c2cc(C(=O)Nc3ccccc3CC)ccc2F)cc1	12%	-24%[10.9 µM]	?	nt	nt	20%
CCCCN(C)CCNC(=O)c1cc(-c2ccc(Cl)s2)nc2ccccc12	7%	-9%[10.9 µM]	?	nt	nt	13µM*
Cc1ncsc1C(=O)Nc1nc2c(s1)CC(C)CC2 (stereo not drawn)	?	-88%	?	0%	3%	16µM*
Cc1onc(-c2ccccc2)c1C(=O)N1CCCN(C(=O)c2c(-c3ccccc3)noc2C)CC1	11%	19%	0%	22%	17%	7%
CCCOc1ccc(CC2C(=O)Nc3ccc(Br)cc32)cc1 (stereo not drawn)	?	-6%[10.9 µM]	-1%	nt	nt	20µM*
COc1ccc(C)cc1NC(=O)c1cc2ccccc2o1	-3%	-15%	0%	?	20µM*	-10%
CSc1nnc2c(n1)OC(c1cccn1C)N(C(C)=O)c1ccccc1-2 (stereo not drawn)	5%	-3%	6%	?	16µM*	5%
Cc1ccc(S(=O)(=O)N2CCN(Cc3noc(CCC(=O)N4CCCCC4)n3)CC2)c(C)c1	0%	7%[10.9 µM]	?	nt	nt	1%
Cc1ccc(C(=O)Nc2c(-c3ccccc3)nc3ccccn23)cc1C	5%	8%[10.9 µM]	0%	nt	nt	-7%
O=C(NCCc1ccccc1)C(=O)NCC(c1cccnc1)N1CCN(c2ccc(F)cc2)CC1 (stereo not drawn)	?	-19%[10.9 µM]	-3%	nt	nt	20µM*
Cc1oc(-c2ccc(C(=O)NCCC(C)C)cc2)nc1CS(=O)(=O)c1ccccc1	-3%	5%[10.9 µM]	-1%	nt	nt	39%
COc1cccc(NC(=O)c2oc3ccc(S(=O)(=O)N4CCC5(CC4)OCCO5)cc3c2C)c1	23%	-12%[10.9 µM]	?	nt	nt	-21%
COC(=O)[C@@]1(Cc2ccc(OC)cc2)[C@H]2c3cc(C(=O)N4CCCC4)n(Cc4ccsc4Br)c3C[C@H]2CN1C(=O)c1ccccc1	28%	-19%	nt	?	2.5µM*	16%
COCCn1c(=O)c(-c2cccc(C#N)c2)nc2cnc(N(C)C)nc21	8%	?	1%[11.4 µM]	-1%	-5%	-3%
COC(=O)C1=C(C)N(Cc2ccccc2)C2=C3C(=O)N(C)C(=O)C3[C@@](O)(C(=O)OC)C(=O)N2C1c1ccccc1 (stereo partly drawn)	-8%[9.22 µM]	nt	nt	?	3%[11.4 µM]	-16%[9.22 µM]
Cc1nn(C)c2c1c(C(F)(F)F)cc(=O)n2CC(=O)NCCC(C)C	-1%	-11%[10.9 µM]	1%	nt	nt	-20%
COc1ccccc1NC(=O)C1=C(C)Nc2nc3ccccc3n2C1c1cccc(Br)c1 (stereo not drawn)	16%	-4%[10.9 µM]	?	nt	nt	0%
Cc1ccc(OC(=O)c2cc(-c3ccc4c(c3)OCCO4)on2)c(C)c1	20µM*	-16%[10.9 µM]	2%	nt	nt	13µM*
SMILES	p53ts 32C tox	Imprint erasure	IkB sig inh	TSHR agonist	HEK293 cAMP cs	p53ts 39C kill
COCCNC(=O)c1nn(-c2ccc(C)cc2)c(=O)c2c1c1ccccc1n2C	1%	-9%[10.9 µM]	0%	nt	nt	7%
COc1ccc(OC)c(CCNC(=O)c2cnn(-c3ccccc3)c2-n2cccc2)c1	10%	-15%[10.9 µM]	2%	nt	nt	6%
O=C(CSCc1cnn(-c2ccccc2)c1-n1cccc1)NCc1ccc2c(c1)OCO2	9%	-8%	?	?	32µM*	2%
CC(=O)c1ccc(N2CCN(C(=O)NCc3noc4ccc(C)cc34)CC2)cc1	3%	-9%[10.9 µM]	3%	nt	nt	-17%
CCc1ccc(OCC(=O)Nc2ncn[nH]2)c(Br)c1	1.6µM*	-22%[10.9 µM]	-5%	nt	nt	1.6µM*
CCOC(=O)c1c(C)oc2ccc(O)c(CN3CCCCC3)c12	-12%	-5%	-3%	?	16µM*	-3%
CC(C)=NOCc1cccc(-c2cc(-c3ccccc3)no2)c1	-5%[9.22 µM]	nt	nt	?	?	3%[9.22 µM]
Oc1ccccc1	nt	3%	-2%	nt	nt	nt
Cc1ccc(C(=O)C2CCNCC2)cc1	-9%	-48%	-4%	-7%	7%	-7%
CC(C)OC(=O)CN1CCN(C2c3ccccc3-c3ccccc32)CC1	-12%	-1%	0%	25µM*	19%	4%
Cc1ccc(NC2=CC(=O)C(=O)c3ccccc32)cc1	?	nt	nt	nt	nt	3.2µM*
COc1ccc(-c2noc(-c3ccccc3C(=O)Nc3cccc(OC)c3)n2)cc1	-5%	-23%	?	?	13µM*	-22%
Cn1c(CSc2ccccc2)c(C#N)c2ccccc21	8%	-24%	0%	?	25µM*	3%
CC(C)(C)c1cc(Br)ccc1OCC(=O)Nc1ncn[nH]1	12%	-12%	4%	0%	5%[11.4 µM]	3%
Cc1nc2cc(NC(=O)N3c4ccccc4CC3C)ccc2n1C (stereo not drawn)	6.3µM*	-66%	3%	-3%	-1%	5µM*
Cc1ccc(S(=O)(=O)c2c(Nc3cc(F)ccc3F)sc(C(=O)c3ccc(F)cc3)c2N)cc1	2%	7%[10.9 µM]	?	nt	nt	-7%
Cc1ccc(-c2cc(C(F)F)n3ncc(C(=O)N4CCN(c5ccccn5)CC4)c3n2)cc1	5%	-29%	?	?	32µM*	18%
Oc1c(C(Nc2ccccn2)c2ccccc2F)ccc2cccnc12 (stereo not drawn)	4%	-13%[10.9 µM]	42%	nt	nt	10µM*
CCCN(CCC)CCCNC(=O)c1cnn(-c2ccc(F)cc2)c1-n1cccc1	-10%	-14%[10.9 µM]	0%	nt	nt	-15%
CC(C)Oc1ccc(C(=O)Nc2nnc3n2CCS3)cc1	?	-69%[10.9 µM]	2%	nt	nt	13µM*
O=C1c2c(O)ccc([N+](=O)[O-])c2C(=O)c2c([N+](=O)[O-])ccc(O)c21	0%[1.84 µM]	-37%	?	?	-118%	16µM*
CCCCOc1ccccc1NC(=O)c1ccco1	12%	-15%	?	?	16µM*	1%

High-throughput results deposited in PubChem by National Center for Advancing Translational Sciences (NCATS).
